{"source": "PubChem BioAssay AID493033", "about": "(ICCB-Longwood Screening Facility, Harvard Medical School, 2011)", "note": "About 930 (0.93%) of roughly 100,000 compounds were called active. Cut-off read from the data, not from the text of the source: active = inhibition mostly above about 56% (no sharp cut-off); inactive = mostly below about 77%. Only a selection was taken, and actives are over-represented in it overall.", "data": [{"target": "Salicylate synthase (Mycobacterium tuberculosis (strain CDC 1551 / Oshkosh)) (UniProt P9WFX0)", "sequence (P9WFX0 whole entry, looked up)": "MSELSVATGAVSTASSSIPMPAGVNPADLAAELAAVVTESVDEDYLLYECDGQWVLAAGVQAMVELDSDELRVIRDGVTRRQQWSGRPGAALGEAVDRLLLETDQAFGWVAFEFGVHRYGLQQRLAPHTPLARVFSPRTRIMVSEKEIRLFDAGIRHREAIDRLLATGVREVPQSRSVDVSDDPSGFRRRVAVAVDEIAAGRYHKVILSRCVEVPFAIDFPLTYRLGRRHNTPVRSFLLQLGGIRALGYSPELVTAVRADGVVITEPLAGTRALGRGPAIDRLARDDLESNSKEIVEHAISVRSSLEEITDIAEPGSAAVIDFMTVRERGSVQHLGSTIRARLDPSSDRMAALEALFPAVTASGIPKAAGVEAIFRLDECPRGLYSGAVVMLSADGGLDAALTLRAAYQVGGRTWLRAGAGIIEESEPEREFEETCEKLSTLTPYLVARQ", "test": "inhibitors of M. tuberculosis MbtI – biochemical, fluorescence intensity, primary screen (AID 493033)", "details": "purified MbtI enzyme, fluorescence intensity read-out, hits give high values, concentration not given here", "values": [{"smiles": "COc1cc(NS(=O)(=O)c2cc(C)c(Cl)cc2C)c(C(=O)O)cc1OC", "inhibition": "-26.2% (inactive)"}, {"smiles": "CCOc1ccc2c(c1)sc1nc(=O)n(-c3ccccc3)c(=O)n12", "inhibition": "3.85% (inactive)"}, {"smiles": "Cc1ccc(OCc2n[nH]c(=S)n2C2CCCCC2)c2c1CCC2", "inhibition": "70.4% (active)"}, {"smiles": "Cc1noc(C)c1COc1ccc(C(=O)OCCN2C(=O)c3ccccc3C2=O)cc1", "inhibition": "-17.5% (inactive)"}, {"smiles": "Cc1cc(C)nc(SCc2nnc(SCC(=O)N3c4ccccc4Sc4ccc(Cl)cc43)o2)n1", "inhibition": "-20.7% (inactive)"}, {"smiles": "O=C(OCC(=O)C12CC3CC(CC(C3)C1)C2)c1cccs1", "inhibition": "13.6% (inactive)"}, {"smiles": "CNC(=O)O/N=C/c1nn(C(C)=O)cc1Br", "inhibition": "2.45% (inactive)"}, {"smiles": "CC(C)c1n[nH]c(=S)n1N", "inhibition": "96.5% (active)"}, {"smiles": "O=C(CNCc1ccc2c(c1)OCO2)NCc1ccc2c(c1)OCO2", "inhibition": "7.9% (inactive)"}, {"smiles": "O=c1cc(-c2ccccc2)sc2ccc(Cl)cc12", "inhibition": "-0.1% (inactive)"}, {"smiles": "COc1cc(/C=C/C(=O)N2CCc3ccccc3C2)cc(OC)c1OC", "inhibition": "-28.7% (inactive)"}, {"smiles": "CCOc1cc2c(cc1OCC)C(CC(=O)O)N(C(=O)Nc1ccc(OC)cc1)CC2", "note": "(configuration not stated)", "inhibition": "26.9% (inactive)"}, {"smiles": "O=C(/C=C\\c1cn(-c2ccccc2)nc1-c1cccs1)N1CCOCC1", "inhibition": "-50.8% (inactive)"}, {"smiles": "CC(C)Sc1n[nH]c(=S)n1N", "inhibition": "98.2% (active)"}, {"smiles": "CCn1cnc2cc(NCc3ccccn3)ccc21", "inhibition": "-5.05% (inactive)"}, {"smiles": "COC(=O)c1cc(Cl)cc(Cl)c1O", "inhibition": "-95.7% (inactive)"}, {"smiles": "O=C(Nc1cccc(Br)c1)C1CC(=O)N(C2CCCC2)C1", "note": "(configuration not stated)", "inhibition": "-4.55% (inactive)"}, {"smiles": "O=C1CSc2ccccc2N1Cc1ccc(Cl)cc1", "inhibition": "-5.75% (inactive)"}, {"smiles": "COC(=O)c1ccc(N)cc1", "inhibition": "16.6% (inactive)"}, {"smiles": "COc1ccc(C2Nn3c(C)nnc3SC2C(=O)N2CCCC2)cc1", "note": "(configuration not stated)", "inhibition": "-6.35% (inactive)"}, {"smiles": "O=C(c1ccco1)N1CCN(C(=O)c2cnn(-c3ccccc3)c2-n2cccc2)CC1", "inhibition": "-6.6% (inactive)"}, {"smiles": "CC(C)CN1C(=O)C=CC1=O", "inhibition": "80.8% (active)"}, {"smiles": "Cc1onc(-c2ccccc2)c1C(=O)NNc1ccc(C(C)(C)C)cc1", "inhibition": "3.55% (inactive)"}, {"smiles": "COc1ccc(-c2nn(-c3ccccc3)cc2/C=C\\C(=O)N(C)C)cc1", "inhibition": "-4.25% (inactive)"}, {"smiles": "O=C1CSC2=NC3=C(CCCC3=C3SCCCS3)C(c3ccccc3)N12", "note": "(configuration not stated)", "inhibition": "-4.55% (inactive)"}, {"smiles": "COc1ccccc1-c1nnc(Cc2ccc(F)cc2Cl)o1", "inhibition": "-4.2% (inactive)"}, {"smiles": "O=C(NCCC1=CCCCC1)Nc1ccc(Cl)cc1", "inhibition": "-5% (inactive)"}]}]}
